Data: PubChem BioAssay (NCI)
The panel holds about 83,000 compounds, 20% with a hit somewhere; the sample as a whole holds those more often.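 Activity criterion: percent growth below 10, measured after cells in 96-well plates were exposed to a single compound concentration for 48 hours.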 Calls of active or inactive are those of the source.

Columns and labels:
Experiment in all cases: NCI-60 one-dose screen, 48 h (100 = growth as untreated, 0 = no growth, -100 = all killed)
Conditions in all cases: 10 µM unless noted
T-47D breast = system: T-47D breast
BT-549 breast = system: BT-549 breast
MDA-MB-435 melanoma = system: MDA-MB-435 melanoma
SW-620 colon = system: SW-620 colon
MCF7 breast = system: MCF7 breast
HCT-116 colon = system: HCT-116 colon
HCC-2998 colon = system: HCC-2998 colon
KM12 colon = system: KM12 colon

Measured: growth

CC1C=CC(OC(=O)C(C)(O)CCC(O)(C(=O)OC2CC(O)C(C(C)C)CC2(C)O)C(C)C)(C(C)C)CC1 (stereo not given)
active: T-47D breast -47.1% [4.63 µM] | BT-549 breast -81% [4.63 µM] | MDA-MB-435 melanoma -92% [4.63 µM] | SW-620 colon -67.8% [4.63 µM] | MCF7 breast -67.6% [4.63 µM] | HCT-116 colon -40% [4.63 µM] | HCC-2998 colon -72.8% [4.63 µM] | KM12 colon -77.4% [4.63 µM]

Oc1c(CN2CCOCC2)cc(COCc2ccccc2)c2cccnc12
inactive: T-47D breast 10.4% | BT-549 breast 36.4% | MDA-MB-435 melanoma 46.8% | SW-620 colon 28.9% | HCT-116 colon 21.6% | HCC-2998 colon 54.2% | KM12 colon 35.6%
active: MCF7 breast 9.26%

CCOC(=O)c1ccccc1-c1c2ccc(=[N+](C)C)cc-2oc2cc(N(C)C)ccc12
inactive: MDA-MB-435 melanoma 11.8% | SW-620 colon 15% | HCC-2998 colon 96.9%
active: T-47D breast 6.72% | BT-549 breast -10.1% | MCF7 breast 3.95% | HCT-116 colon 4.32% | KM12 colon 7.32%

CC1(C)CC[C@]23CC[C@]4(C)[C@H](CC[C@@H]5[C@@]6(C)C/C(=C/c7ccncc7)C(=O)C(C)(C)[C@@H]6CC[C@]54C)[C@H]2[C@H]1OC3
inactive: T-47D breast 41.5% | BT-549 breast 99.3% | MDA-MB-435 melanoma 66.6% | SW-620 colon 61.3% | MCF7 breast 55.3% | HCT-116 colon 50% | HCC-2998 colon 93% | KM12 colon 68.4%

CC(C)=CCNc1ncnc2c1ncn2C1OC(CO)C(O)C1O (stereo not given)
active: T-47D breast -57% [1 mM] | BT-549 breast -51.7% [1 mM] | SW-620 colon -2.16% [1 mM] | MCF7 breast -60.7% [1 mM] | HCT-116 colon -13.7% [1 mM] | HCC-2998 colon -62.5% [1 mM]
inactive: MDA-MB-435 melanoma 23.9% [1 mM] | KM12 colon 10.6% [1 mM]

COc1ccc(C(=O)/C=C/c2ccc(N3CCCCC3)cc2)cc1OC
inactive: T-47D breast 76.6% | BT-549 breast 87.4% | MDA-MB-435 melanoma 103% | SW-620 colon 102% | MCF7 breast 90.4% | HCT-116 colon 82.7% | HCC-2998 colon 107% | KM12 colon 98.9%

c1ccc2c(c1)CCCc1nnc3nc4ccccc4n3c1-2
inactive: T-47D breast 31.7% | BT-549 breast 62.9% | MDA-MB-435 melanoma 61.9% | SW-620 colon 53.7% | MCF7 breast 45.6% | HCT-116 colon 17% | HCC-2998 colon 42.4% | KM12 colon 55.8%

COc1cccc(C(=O)NNc2nc(Cl)nc(Cl)n2)c1
inactive: T-47D breast 91.6% | BT-549 breast 103% | MDA-MB-435 melanoma 105% | SW-620 colon 107% | MCF7 breast 82.8% | HCT-116 colon 108% | HCC-2998 colon 95.2% | KM12 colon 105%

Cc1ccc2nc(NC(=O)CSc3nc(-c4ccccc4)c(C#N)c4nnnn34)sc2c1
inactive: T-47D breast 100% | BT-549 breast 106% | MDA-MB-435 melanoma 105% | SW-620 colon 104% | MCF7 breast 95.7% | HCT-116 colon 99.1% | HCC-2998 colon 103% | KM12 colon 102%

CC(C)(C)n1cc(-c2ccnc(NCCCNS(=O)(=O)c3ccc(C(F)(F)F)cc3)c2)c(-c2cccc(F)c2)n1
inactive: T-47D breast 64.5% | BT-549 breast 84% | MDA-MB-435 melanoma 93.7% | SW-620 colon 90% | MCF7 breast 66.2% | HCT-116 colon 54.4% | HCC-2998 colon 106% | KM12 colon 65.7%

C#CCO[C@H]1CC(CC#C)(CC#C)C(=O)[C@@H]2[C@H]1[C@H]1C[C@@H]3[C@@]4(C)CCC[C@@](C)(C(=O)OC)[C@@H]4CC[C@@]23C=C1C(C)C
inactive: T-47D breast 84% | BT-549 breast 101% | MDA-MB-435 melanoma 100% | SW-620 colon 95.9% | MCF7 breast 96.1% | HCT-116 colon 96.1% | HCC-2998 colon 103% | KM12 colon 63.1%

c1ccc(CCNc2c3ccccc3nc3ccccc23)cc1
inactive: T-47D breast 48.9% | BT-549 breast 73.6% | MDA-MB-435 melanoma 55.3% | SW-620 colon 28.3% | MCF7 breast 12.2% | HCT-116 colon 16.5% | HCC-2998 colon 41.4% | KM12 colon 57.4%

Fc1cccc(-c2ccc3c(c2)C2(CCNCC2)CN3)c1
inactive: T-47D breast 78.9% | BT-549 breast 93.1% | MDA-MB-435 melanoma 108% | SW-620 colon 106% | MCF7 breast 92.5% | HCT-116 colon 94.3% | HCC-2998 colon 99.4% | KM12 colon 102%

CN1CCN(c2ccc(NC(=O)c3cncnc3Nc3ccc(OCc4cccc(F)c4)c(Cl)c3)cc2)CC1
inactive: T-47D breast 72.9% | BT-549 breast 102% | MCF7 breast 13.4% | HCT-116 colon 17.4% | HCC-2998 colon 71.5% | KM12 colon 75.8%
active: MDA-MB-435 melanoma -72.3% | SW-620 colon -30.5%

Cc1ccc(S(=O)(=O)OCCCOS(=O)(=O)c2ccc(C)cc2)cc1
inactive: T-47D breast 99.3% | BT-549 breast 96.2% | MDA-MB-435 melanoma 101% | SW-620 colon 103% | MCF7 breast 91.2% | HCT-116 colon 94.1% | HCC-2998 colon 99.7% | KM12 colon 99.1%

N#C/C(=C\c1ccc([N+](=O)[O-])cc1)n1nnc2cc(F)c(F)cc21
inactive: BT-549 breast 77.6% | MDA-MB-435 melanoma 41.1% | MCF7 breast 21.8%
active: T-47D breast -15.2% | SW-620 colon -18.5% | HCT-116 colon -46.4% | HCC-2998 colon -56.2% | KM12 colon 3.75%

C=C1C(=O)O[C@H]2[C@H]1CC/C(CNC(=O)c1c[nH]c3ccc(F)cc13)=C\CC[C@@]1(C)O[C@@H]21
active: T-47D breast -39.6% | MDA-MB-435 melanoma 3.64% | SW-620 colon -48.9% | MCF7 breast -26.3% | HCT-116 colon -49.1% | HCC-2998 colon -79.3%
inactive: BT-549 breast 13% | KM12 colon 42.4%

O=C1/C(=C\c2ccccn2)c2ccccc2N1c1c(Cl)cccc1Cl
active: T-47D breast 4.47% | BT-549 breast -17.7% | MDA-MB-435 melanoma -5.05% | SW-620 colon -56.9% | MCF7 breast 2.29% | HCT-116 colon -94.4% | HCC-2998 colon -82.1% | KM12 colon -2.11%

COc1cc(C(=O)c2c(-c3ccccc3)oc3c(OC)cccc23)cc(OC)c1OC
inactive: T-47D breast 58.2% | SW-620 colon 20.1% | MCF7 breast 10.1%
active: BT-549 breast -5.83% | MDA-MB-435 melanoma -28.9% | HCT-116 colon -8.11% | HCC-2998 colon -4.94% | KM12 colon 3.21%

C=CC(=O)Nc1ccc(Nc2nccc(-c3ccc(N4CCCC4)c(C#N)c3)n2)cc1
active: MDA-MB-435 melanoma -11.8% | SW-620 colon 3% | MCF7 breast 9.75%
inactive: T-47D breast 41.5% | BT-549 breast 45.6% | HCT-116 colon 24.8% | HCC-2998 colon 31.5% | KM12 colon 14.6%

Cc1ccc(-c2csc(NC(=O)c3ccccc3CN3C(=O)c4ccccc4C3=O)n2)cc1
inactive: T-47D breast 97.1% | BT-549 breast 91.4% | MDA-MB-435 melanoma 95.3% | SW-620 colon 100% | MCF7 breast 94.3% | HCT-116 colon 95.4% | HCC-2998 colon 98% | KM12 colon 100%

C=C(C)[C@@H]1CCC[C@]2(C(=O)N3CCN(C)CC3)CC[C@]3(C)[C@@H](CC[C@@H]4[C@@]5(C)CC/C(=N\NC(=O)c6ccncc6)C(C)(C)[C@@H]5CC[C@]43C)[C@@H]12
inactive: T-47D breast 87.7% | BT-549 breast 105% | MDA-MB-435 melanoma 81.8% | SW-620 colon 81.2% | MCF7 breast 50.7% | HCT-116 colon 97.8% | HCC-2998 colon 105% | KM12 colon 85.4%

O=C(c1c[nH]c2ccccc12)c1n[nH]c(=S)n1-c1cccc(Br)c1
inactive: T-47D breast 26.1% | BT-549 breast 120% | MDA-MB-435 melanoma 102% | SW-620 colon 94.6% | MCF7 breast 33.4% | HCT-116 colon 89.7% | HCC-2998 colon 38.8% | KM12 colon 50.7%

CCN1C(=O)N(CC)C2C1NN=c1s/c(=C\c3ccc[nH]3)c(=O)n12 (stereo not given)
active: MDA-MB-435 melanoma -57% | KM12 colon 8.23%
inactive: T-47D breast 31% | BT-549 breast 51.2% | SW-620 colon 16.9% | MCF7 breast 17.6% | HCT-116 colon 17% | HCC-2998 colon 33.1%

CNC1=C([N+](=O)[O-])C(c2ccc(OC)cc2)C(C#N)=C(c2cccs2)O1 (stereo not given)
inactive: T-47D breast 91.7% | BT-549 breast 117% | MDA-MB-435 melanoma 108% | SW-620 colon 106% | MCF7 breast 96% | HCT-116 colon 109% | HCC-2998 colon 109% | KM12 colon 103%

NC(=O)c1cnc(Nc2cccc(N)c2)nc1NCCCNC(=O)C1CCC1
inactive: T-47D breast 106% | BT-549 breast 26.7% | MDA-MB-435 melanoma 82.6% | SW-620 colon 86.8% | MCF7 breast 74.7% | HCT-116 colon 65.5% | HCC-2998 colon 103% | KM12 colon 74.8%

Ic1ccccc1I
inactive: T-47D breast 107% | BT-549 breast 115% | MDA-MB-435 melanoma 111% | SW-620 colon 108% | MCF7 breast 91.5% | HCT-116 colon 98.5% | HCC-2998 colon 98.2% | KM12 colon 104%

CCN1C(=O)N(CC)C2C1N=C(SCc1ccc(Cl)cc1)N2/N=C/C=C/c1ccccc1OC (stereo not given)
inactive: T-47D breast 41.6% | BT-549 breast 106% | SW-620 colon 74.8% | MCF7 breast 13.5% | HCT-116 colon 37% | HCC-2998 colon 85.9% | KM12 colon 64.6%
active: MDA-MB-435 melanoma -16.9%

Cc1ccc(/C=C/C(=O)c2cccc(OCCCOc3cccc(C(=O)/C=C/c4ccc(C)cc4)c3)c2)cc1
active: MCF7 breast 2.54%
inactive: T-47D breast 58.4% | BT-549 breast 79.7% | MDA-MB-435 melanoma 89.3% | SW-620 colon 68.1% | HCT-116 colon 18.3% | HCC-2998 colon 66.3% | KM12 colon 78.8%

CN1CCN(Cc2ccc(NC(=O)c3cncc(C#Cc4cnc5ccc(Cl)nn45)c3)cc2C(F)(F)F)CC1
active: BT-549 breast -6.27% | MDA-MB-435 melanoma -10.4% | SW-620 colon -2.63% | MCF7 breast -2.36% | HCT-116 colon -12.6% | HCC-2998 colon -24.4% | KM12 colon -0.151%
inactive: T-47D breast 10.4%
